Data: PubChem BioAssay (NCI)
About 83,000 compounds went through this panel and 20% of them were active in at least one assay; those are over-represented in the sample as a whole.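 Step 1: grow cells in 96-well plates. Step 2: add test compound at a single concentration. Step 3: incubate 48 h. Step 4: record percent growth.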 Active and inactive are the calls of the source. How the source made its calls: active means growth percent below 10; inactive means the rest.

How the values were obtained:
Assay in all cases: NCI-60 one-dose screen, 48 h (100 = growth as untreated, 0 = no growth, -100 = all killed)
[1] = system: SR leukemia; details: 10 µM unless noted
[2] = system: RPMI-8226 leukemia; details: 10 µM unless noted
[3] = system: OVCAR-8 ovarian; details: 10 µM unless noted
[4] = system: OVCAR-5 ovarian; details: 10 µM unless noted
[5] = system: OVCAR-4 ovarian; details: 10 µM unless noted
[6] = system: SK-OV-3 ovarian; details: 10 µM unless noted
[7] = system: IGROV1 ovarian; details: 10 µM unless noted
[8] = system: OVCAR-3 ovarian; details: 10 µM unless noted
[9] = system: NCI/ADR-RES ovarian; details: 10 µM unless noted
[10] = system: T-47D breast; details: 10 µM unless noted
[11] = system: BT-549 breast; details: 10 µM unless noted
[12] = system: MDA-MB-435 melanoma; details: 10 µM unless noted
[13] = system: SW-620 colon; details: 10 µM unless noted
[14] = system: MCF7 breast; details: 10 µM unless noted
[15] = system: HCT-116 colon; details: 10 µM unless noted
[16] = system: KM12 colon; details: 10 µM unless noted
[17] = system: HCC-2998 colon; details: 10 µM

Measured: growth

CN(C)C1CCN(C(=O)c2ccc(NC(=O)Nc3ccc(-c4nc(N5CCOCC5)nc(N5CCOCC5)n4)cc3)cc2)CC1
inactive: [9] 95.6% [2.5 µM] | [15] 12.8% [2.5 µM]
active: [1] 3.59% [2.5 µM] | [2] -2.37% [2.5 µM] | [3] -20.9% [2.5 µM] | [4] -2.63% [2.5 µM] | [5] -29.9% [2.5 µM] | [6] -51.9% [2.5 µM] | [7] -54.8% [2.5 µM] | [8] 2.07% [2.5 µM] | [10] -45.3% [2.5 µM] | [11] -10.1% [2.5 µM] | [12] -16.6% [2.5 µM] | [13] 8.13% [2.5 µM] | [14] 3.87% [2.5 µM] | [16] 5.58% [2.5 µM]

C[C@H]1Oc2cc(cnc2N)-c2c(nn(C)c2C#N)CN(C)C(=O)c2ccc(F)cc21
inactive: [2] 92.6% | [3] 83.2% | [4] 58.3% | [5] 81.1% | [6] 55.1% | [7] 80.2% | [8] 108% | [9] 80.4% | [10] 84.4% | [11] 103% | [12] 80% | [13] 90.4% | [14] 60% | [15] 68.7%
active: [1] 6.17% | [16] 9.06%

COCCOc1cnc2ccn([C@H](C)c3nnc4c(F)cc(-c5cnn(C)c5)cn34)c(=O)c2c1
inactive: [1] 84% | [2] 78.8% | [3] 86.9% | [4] 31.5% | [5] 88.4% | [6] 82.4% | [7] 66.3% | [8] 102% | [9] 91.3% | [10] 94.6% | [11] 105% | [12] 60% | [13] 35.5% | [14] 103% | [15] 99.9% | [16] 28.3%

CC[C@@H]1C(=O)N(C)c2cnc(Nc3ccc(C(=O)NC4CCC(N5CCN(CC6CC6)CC5)CC4)cc3OC)nc2N1C(C)C (stereo not given in full)
inactive: [4] 22.5% | [5] 24.8% | [9] 25.8% | [11] 18.3% | [13] 12.2%
active: [1] -11.5% | [2] -42.8% | [3] 1.34% | [6] -68.8% | [7] -18.5% | [8] -13.8% | [10] 7.48% | [12] -29.6% | [14] -24% | [15] -6.9% | [16] 4.24%

Cc1cnc(NC(=O)Nc2cc(Br)c(C)cc2OC[C@@H]2CNCCO2)cn1
active: [1] -18.5% | [3] 1.6% | [9] 7.93% | [10] -46.5% | [12] -36.2% | [14] 2%
inactive: [2] 13% | [4] 36.6% | [5] 45.6% | [6] 32% | [7] 30.5% | [8] 22.2% | [11] 23.6% | [15] 10.4% | [17] 12% | [16] 15%

CC(=O)c1cnc2ccc(-c3cc(Cl)c(O)c(Cl)c3)nc2c1NC1CCC(CN(C)C)CC1 (stereo not given)
active: [1] -16% [2.5 µM] | [2] -24.3% [2.5 µM] | [3] -22.9% [2.5 µM] | [4] 2.38% [2.5 µM] | [5] -9.08% [2.5 µM] | [6] -32.6% [2.5 µM] | [7] -17.3% [2.5 µM] | [8] 2.02% [2.5 µM] | [9] -13.7% [2.5 µM] | [10] -22.9% [2.5 µM] | [11] -44.9% [2.5 µM] | [12] -37.2% [2.5 µM] | [13] 6.12% [2.5 µM] | [14] -4.22% [2.5 µM] | [15] -2.49% [2.5 µM] | [16] -2.64% [2.5 µM]

FC(F)c1nc2ccccc2n1-c1nc(N2CCOCC2)nc(N2CCOCC2)n1
inactive: [13] 13.4% | [15] 14%
active: [1] 1.58% | [2] 8.02% | [3] -8.56% | [4] 1.3% | [5] -17.1% | [6] -46% | [7] -37% | [8] -0.63% | [9] -12.9% | [10] -36.1% | [11] -8.49% | [12] -8.55% | [14] 1.28% | [16] 3.42%

Cc1cccc(Cl)c1NC(=O)c1cnc(Nc2cc(N3CCOCC3)cc(N3CCOCC3)c2)s1
active: [3] -36.2% | [6] -38.7% | [7] -51.7% | [10] 0.787%
inactive: [1] 15.7% | [2] 89.8% | [4] 23.3% | [5] 60.4% | [8] 19.7% | [9] 23.6% | [11] 56.3% | [12] 10.3% | [13] 82.2% | [14] 75% | [15] 11.5% | [16] 62.4%

CC1(C)NC(=O)c2[nH]c3c(Cl)c(Cl)ccc3c2C1C#N (stereo not given)
inactive: [1] 67.5% | [2] 69.6% | [3] 89.2% | [4] 85.2% | [5] 60.7% | [6] 100% | [7] 100% | [8] 82.4% | [9] 85% | [10] 59.2% | [11] 73.3% | [12] 88.1% | [13] 105% | [14] 87% | [15] 83.6% | [16] 93.4%

CS(=O)(=O)N1CCc2c(-c3cnc(N)nc3)nc(N3CCOCC3)nc21
active: [1] 6.13% | [3] 6.31% | [4] 4.76% | [5] -5.74% | [6] -40.6% | [7] -38.1% | [8] 9.64% | [10] -37.2% | [11] -7.63% | [12] 2.21% | [14] 6.89% | [16] 8.03%
inactive: [2] 18.1% | [9] 12.9% | [13] 24.3% | [15] 20.4%

CCCCCCCC12Cc3ccccc3C1=Nc1c(c3ccccc3n1C)C2=O (stereo not given)
inactive: [1] 82.6% | [2] 91.8% | [3] 85.2% | [4] 86.5% | [5] 97.4% | [6] 81.6% | [7] 69.5% | [8] 92.9% | [9] 94.2% | [10] 72.4% | [11] 108% | [12] 105% | [14] 80.2% | [15] 73.9% | [17] 96.3% | [16] 94.2%

COc1cc(Nc2ncc(F)c(Nc3ccc4c(n3)NC(=O)C(C)(C)O4)n2)cc(OC)c1OC
inactive: [1] 38.5% | [2] 71.8% | [3] 67.3% | [4] 24.1% | [5] 73.8% | [6] 21.8% | [8] 63.4% | [9] 59.1% | [10] 39% | [11] 34.1% | [12] 51.2% | [14] 41.5% | [15] 59.3% | [17] 100% | [16] 12.3%
active: [7] -9.34%

CC(=O)c1c(C)c2cnc(Nc3ccc(N4CCNCC4)cn3)nc2n(C2CCCC2)c1=O
active: [1] -18.7%
inactive: [2] 28.2% | [3] 52.3% | [4] 37.8% | [5] 62% | [6] 36.5% | [7] 27.2% | [8] 74.6% | [9] 72.4% | [10] 55.7% | [11] 50.5% | [12] 45.5% | [14] 27.4% | [15] 10.6% | [17] 57.3%

CC#CC(=O)N1CCC[C@H]1c1nc(-c2ccc(C(=O)Nc3ccccn3)cc2)c2c(N)nccn12
active: [6] -0.746%
inactive: [1] 68.3% | [2] 79.7% | [3] 77.8% | [4] 78.5% | [5] 99.5% | [7] 64.8% | [8] 86.5% | [9] 94.3% | [10] 58.1% | [11] 84.5% | [12] 91.5% | [13] 112% | [14] 77.5% | [15] 83.7% | [16] 91.8%

O=C(Nc1ccc(-c2ccnc(Nc3ccc(N4CCOCC4)cc3)n2)cc1)[C@@H]1CCCN1
active: [1] 4.92%
inactive: [2] 57% | [3] 72.2% | [4] 76.8% | [5] 71.4% | [6] 42.6% | [7] 60.8% | [8] 76.5% | [9] 87.3% | [10] 56.1% | [11] 50.9% | [12] 57.7% | [13] 76.6% | [14] 58% | [15] 34.1% | [16] 35.6%

CNC(=O)c1c(C)oc2cc(Oc3ncnc4cc(OC)c(OC)cc34)ccc12
inactive: [1] 85.7% | [2] 105% | [3] 85.3% | [4] 95.3% | [5] 78.3% | [6] 92.3% | [7] 95.2% | [8] 89.2% | [9] 95.1% | [10] 94% | [11] 73.6% | [12] 114% | [13] 104% | [14] 97.6% | [15] 93.7% | [16] 102%
